Source: PubChem (National Center for Advancing Translational Sciences (NCATS))
FLuc modulator = firefly luciferase modulation, counter-screen for miR-21 project; purified FLuc, Km substrates, luminescence inhibition; P08659; Potency, µM (series often up to 57.5 µM), for the others: top-dose activity change, negative = inhibition, usual class: inhibitors; AID 588342; 6.9% of 360,000 active;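 note: plate controls were vehicle for no effect and reference inhibitor for full effect; nearly all actives have a fitted effect of over 55% in size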
Target sequence (P08659 whole entry, looked up): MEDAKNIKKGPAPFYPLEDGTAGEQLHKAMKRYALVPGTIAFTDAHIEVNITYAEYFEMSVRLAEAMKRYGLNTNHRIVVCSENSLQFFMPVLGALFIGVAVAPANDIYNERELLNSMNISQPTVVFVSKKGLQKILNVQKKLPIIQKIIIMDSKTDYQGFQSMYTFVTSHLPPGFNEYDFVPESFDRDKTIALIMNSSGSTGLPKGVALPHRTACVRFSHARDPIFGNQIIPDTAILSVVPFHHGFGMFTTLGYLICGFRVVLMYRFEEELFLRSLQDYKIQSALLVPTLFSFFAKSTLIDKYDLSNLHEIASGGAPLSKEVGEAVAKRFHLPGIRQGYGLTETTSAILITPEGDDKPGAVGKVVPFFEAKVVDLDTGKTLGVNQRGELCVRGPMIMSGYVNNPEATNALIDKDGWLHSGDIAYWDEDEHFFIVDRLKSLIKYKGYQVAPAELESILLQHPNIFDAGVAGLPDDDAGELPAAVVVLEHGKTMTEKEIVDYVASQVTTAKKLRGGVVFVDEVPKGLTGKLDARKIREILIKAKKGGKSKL
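Purified P. pyralis luciferase (10nM final) with 10uM D-luciferin and 10uM ATP (Km levels) in 50mM Tris acetate pH 7.5, 10mM Mg acetate, 0.01% Tween-20, 0.05% BSA; qHTS 6-point titration, ~60 µM downward; luminescence read.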
Luc counter = Kinase-Glo luciferase inhibition (counter-screen); Kinase-Glo luciferase, ATP luminescence, 8 min; Potency, µM (doses to about 38.3 µM), for the others: top-dose activity change, negative = inhibition, actives largely listed as inhibitors; 0.28% of 200,000 active; note: % is set by controls: 0 for no effect and ±100 for the full control effect; nearly all actives have a fitted effect of over 60% in size
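Compounds were added to a substrate mix at pH 7.2 (50 mM imidazole, 10 uM ATP, within the enzyme's linear range), followed by Kinase-Glo detection reagent; luminescence was measured after 8 minutes at ambient temperature.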
SMN2 splice up = enhancers of SMN2 splice variant expression. HEK293 SMN2-luciferase splicing reporter, luminescence, 30-36 h. Potency, µM (highest dose often 46.1 µM), without a hit: at the highest dose activity change, positive = activation, actives largely listed as activators. 2.8% of 210,000 active. AID 1458; note: % of control where 0% means no effect; nearly all actives have a fitted effect of over 55% in size
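HEK293 cells carry an SMN2 minigene-luciferase reporter in which exon 7 inclusion puts luciferase in frame. Cells were seeded at 2000 cells/well, attached for 10-12 hours, then exposed to compounds for 30-36 hours at 37C before ONE-Glo luminescence.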
NPC1 prom act = NPC1 promoter activation. 2.4% of 320,000 active. Huh7 NPC1 promoter luciferase reporter, 24 h. Potency, µM (top dose mostly 9.22 µM), without a hit: top-dose activation, usual class: activators; note: % of control where 0% means no effect; nearly all actives have a fitted effect of over 60% in size
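Luminescence from an NPC1 promoter-driven luciferase reporter in stably transfected Huh7 cells was measured after 24 h compound treatment at 37 °C, followed by 10 min ambient incubation with luciferase detection reagent.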
ELG1 genotoxic = induces genotoxicity in HEK293T cells with luciferase-tagged ELG1; HEK293T ELG1-luciferase reporter, luminescence, 16 h; Potency, µM (highest dose often 46 µM), without a hit: at the top dose activity change, positive = activation, most hits filed as activators; 1.3% of 330,000 active; AID 504466; note: % of control where 0% means no effect; nearly all actives have a fitted effect of over 60% in size
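After overnight (16 hr) compound treatment at 37 °C, ELG1-luciferase HEK293T cells were lysed with ONE-Glo; luminescence quantified 30 min later at room temperature.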
Rab9 promoter act = activates the Rab9 promoter | Huh7 Rab9 promoter-luciferase reporter, luminescence, 24 h | AID 485297 | 2.8% of 320,000 active | Potency, µM (top dose mostly 9.22 µM), without a hit: at the top dose activation, negative = inhibition, actives largely listed as activators; note: % of control where 0% means no effect; nearly all actives have a fitted effect of over 60% in size
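Huh7 cells stably carrying a Rab9 promoter-luciferase reporter, 1500 cells per well in OP-MEM I with 10% FBS, treated with compound 24 hours at 37C. Luciferase activity read by luminescence after 10 minutes with Amplite reagent.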
The depositor's hits bear a star; ? = inconclusive; . = no result shown; ! = a repeat was not active; [ ] = remark or other dose. This is a sample that favours compounds with a hit; in the whole collection about 7.3% have one here. Calls come from the whole dose curve; as a rule, active = well fitted curve in the direction sought with a large enough effect; inconclusive = small, poorly fitted or top-dose-only effect, or another doubt; inactive = no such curve, though single readings can be large; an effect the other way counts as inactive or inconclusive. Potency is the fitted concentration of half-maximal effect.

SMILES	FLuc modulator	Luc counter	SMN2 splice up	NPC1 prom act	ELG1 genotoxic	Rab9 promoter act
Cc1ccccc1NC(=O)c1csc2c1CCCC2	19µM*	-15%	?	?	26µM*	29%
CCOCCCNc1nc2ccccc2[nH]1	-2%	0%	24%	-1%	-1%	4%
COc1cccc(/C=C2/SC(=S)N(CC(=O)NNC(=O)c3ccccc3OC)C2=O)c1	13µM*	.	.	-2%	3%	0%
O=C(Nc1ccn(-c2ccccc2)n1)c1ccccc1Br	?	-2%	16µM*	?	?	27%
CN(Cc1ccccc1)C(=O)c1[nH]cnc1C(=O)NCCCCCNC(=O)OC(C)(C)C	0%	.	.	0%	-5%	-7%
CCOc1cccc(-c2nnc3sc(-c4cccs4)nn23)c1	1%	1%	-21%	-3%	5%	6%
COc1cccc(OCc2nnc(-c3cccs3)o2)c1	?	-1%	8%	17%	8%	24%
Cn1nnc(NC(=O)c2ccccc2F)n1	-2%	-3%	-2%	7%	2%	1%
Cc1ccccc1-c1nnn(Cc2ccc(-c3nn[nH]n3)cc2)n1	?	3%	-4%	1%	-2%	4%
CC(=O)c1ccc(NC(=O)CSc2nccn2Cc2ccco2)cc1	17µM*	.	.	.	.	.
Cc1ccc2cccc(NC(=O)c3ccc(-c4ccc(Br)cc4)o3)c2n1	0%	.	-2%	.	.	.
CN(C)c1ccc(CNC(=O)c2ccc(NC(=O)c3nsc4ccccc34)cc2)cc1	2.7µM*	.	.	.	.	.
Cc1ccc(S(=O)(=O)N2CCN(C(=O)CC(C)C)CC2)cc1	15µM*	-7%	.	4µM*	?	1.1µM*
Cc1cc([N+](=O)[O-])ccc1NCc1ccccc1[N+](=O)[O-]	0%	0%	.	-3%	-2%	-29%
COc1ccc(O)c(C(=O)c2cc(SCC(=O)O)c3nc4sc5c(c4c(=O)n3c2)CCCC5)c1	6.7µM*	.	.	2%	4%	-3%
COc1cccc(CN(C)C(=O)c2ccc(COc3ccc(Cl)cc3)cc2)c1OC	13µM*	.	.	?	?	29%
COc1ccc(NC(=O)Nc2cccc3ccccc23)cc1OC	-8%	.	.	-2%	8%	-1%
O=C(O)c1cc(NC(=O)c2ccc(Cl)c([N+](=O)[O-])c2)cc(C(=O)O)c1	-5%	12%	-17%	-4%	?	-11%
C/C(=N/NC(=O)c1cccs1)c1cccc(N)c1	19µM*	-5%	.	?	?	?
COc1ccc2nc(NC(=O)c3ccc(-n4nc(C)cc4C)cc3)sc2c1	0%	-2%	-23%	-2%	11%	7%
O=C(CSc1nc2ccsc2c(=O)n1NC(=O)c1ccccc1)NCc1ccco1	-12%	-7%	-2%	-5%	7%	2%
CSCCC(NC(=O)c1ccccc1Cl)C(=O)NCC(c1ccco1)N1CCCCC1 (centres undefined)	3%	.	.	-1%	-2%	-4%
COc1ccc(C(=O)Nc2ccc(S(=O)(=O)N3CCCCC3)cc2)cc1OC	5%	0%	24%	-1%	5%	-5%
O=C(Nc1cccc2nsnc12)c1cccs1	13µM*!	-11%	71%	?	?	3.2µM*!
O=C(NC1CC2CCCC(C1)N2S(=O)(=O)c1ccccc1)c1ccco1 (centres undefined)	4%	-1%	-14%	-10%	-2%	3%
SMILES	FLuc modulator	Luc counter	SMN2 splice up	NPC1 prom act	ELG1 genotoxic	Rab9 promoter act
COc1ccc(OC)c(N=C2C(=O)Nc3ccccc32)c1	-17%	-1%	?	7%	3%	8%
COc1ccc(C(=O)Nc2ccccc2C(=O)Nc2ccc(C(=O)O)cc2)cc1	0.76µM*	.	.	?	?	?
CC(C)(C)C1=CC(=Nc2ccccc2N)C=C(C(C)(C)C)C1=O	0%	0%	2%	-1%	1%	-8%
Cc1cc(/C=N/NC(=O)c2ccc(O)cc2)c(C)n1CC(C)C	6µM*	.	.	23%	?	?
Cc1cc(C(=O)N/N=C/c2c(C)nn(-c3ccccc3)c2C)n[nH]1	17µM*	.	.	20%	8%	22%
COc1ccc(-n2nc(C(=O)NCC(=O)N3CCCCCC3)c3ccccc3c2=O)cc1OC	6.7µM*	.	.	12%	-5%	2%
Nc1nc(-c2ccc3ccccc3c2)cs1	3.8µM*	-6%	11µM*	3.2µM*	4.6µM*	0.79µM*
Cc1noc(C)c1COc1ccc(C(=O)N2CCN(S(=O)(=O)c3ccc(Cl)cc3)CC2)cc1	2%	.	.	-2%	1%	-8%
O=[N+]([O-])c1ccc(Nc2ccccc2)c2nonc12	-15%	.	.	0%	-4%	8%
c1ccc2c(c1)CC/C2=N/Nc1nc2ccccc2[nH]1	6.7µM*	-3%	11µM*	?	?	2.5µM*
Clc1ccc(C2=NNC(=NCc3ccc4c(c3)OCO4)SC2)cc1	19µM*	.	.	15%	-7%	15%
c1ccc(-c2noc(-c3ccc4ccccc4c3)n2)nc1	0.067µM*	10µM*	0.5µM*	-25%	?	-22%
COc1ccc(Nc2nc(-c3cccs3)cs2)c(OC)c1	4.8µM*	-1%	.	?	5.2µM*	2.2µM*
O=C(CSc1ncn[nH]1)Nc1nc(-c2ccccc2)cs1	-9%	-2%	-10%	4%	-4%	2%
COc1ccc(C(=O)O/N=C(\C)c2cnccn2)cc1	11µM*	-14%	7%	0%	2%	-1%
